RGS16-Gao HTS: modulators of RGS16 binding to Galphao, primary screen, biochemical, human proteins, multiplexed bead flow cytometry; Regulator of G-protein signaling 16 (Homo sapiens) + Guanine nucleotide-binding protein …; bead-based flow cytometry RGS16-Galphao binding, fluorescence; actives lie on both sides; binding response (% of control), % at 10 µM; actives 0.38% (n = 220,000);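 further: Galphao activated by GDP with aluminum fluoride before binding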
Target sequence (O15492 whole entry, looked up): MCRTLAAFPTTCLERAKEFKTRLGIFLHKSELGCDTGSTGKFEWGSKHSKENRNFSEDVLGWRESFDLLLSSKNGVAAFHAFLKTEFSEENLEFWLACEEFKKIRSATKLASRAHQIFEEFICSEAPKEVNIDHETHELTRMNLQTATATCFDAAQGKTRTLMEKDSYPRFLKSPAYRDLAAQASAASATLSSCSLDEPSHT
Target sequence (P09471 whole entry, looked up): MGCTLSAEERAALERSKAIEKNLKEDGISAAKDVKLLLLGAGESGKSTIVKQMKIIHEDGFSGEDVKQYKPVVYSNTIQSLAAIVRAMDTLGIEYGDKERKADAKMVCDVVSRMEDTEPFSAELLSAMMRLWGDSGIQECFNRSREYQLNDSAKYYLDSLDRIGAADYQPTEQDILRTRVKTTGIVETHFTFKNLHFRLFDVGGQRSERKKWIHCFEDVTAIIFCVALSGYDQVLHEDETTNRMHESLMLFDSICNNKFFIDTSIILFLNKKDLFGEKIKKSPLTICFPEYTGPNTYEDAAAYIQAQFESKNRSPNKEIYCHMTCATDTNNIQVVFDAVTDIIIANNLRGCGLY
RGS7-Gao reg: RGS7-Galphao binding modulators, primary screen, biochemical, multiplexed bead flow cytometry. actives lie on both sides. actives 0.35% (n = 220,000). binding response (% of control), % at 10 µM. Guanine nucleotide-binding protein G(o) subunit alpha (Homo sapiens), P09471. AID 1439, 2008; in the data active means binding response below about 49% or above about 150%; inconclusive means no clear call, values can overlap the other calls; inactive means in between;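 further: fluorescent Galphao held in activated GDP-AlF4 state binding bead-coupled RGS7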
Target sequence (P09471 whole entry, looked up): as above
RGS8-Gao: RGS8-Galphao binding modulators, primary screen, biochemical, multiplexed bead flow cytometry | actives lie on both sides | actives 0.34% (n = 220,000) | response (percent of control binding), % at 10 µM | Guanine nucleotide-binding protein G(o) subunit alpha (Homo sapiens), P09471 | AID 1423, 2008; in the data active means response below about 60% or above about 140%; inactive means in between;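 further: Galphao activated as the GDP aluminium fluoride complex binding bead-coupled RGS8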
RGS4-Gao reg: modulators of RGS4 binding to Galphao, primary screen, biochemical, multiplexed bead flow cytometry; binding response (% of control), % at 10 µM; actives 0.33% (n = 220,000); Guanine nucleotide-binding protein G(o) subunit alpha (Homo sapiens), P09471; actives lie on both sides; in the data active means binding response below about 49% or above about 150%; inactive means in between;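 further: fluorescent Galphao activated with aluminum fluoride binding bead-coupled RGS4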
Avidin bead fluor: green autofluorescence of compounds with avidin beads – biophysical, 488/530 nm, flow cytometry, artefact control, profiling panel; fluorescence (KMESF) at 10 µM; compound fluorescence 488/530 nm; stronger effect = higher value; actives 0.38% (n = 220,000); in the data active means fluorescence above about 47
GSH bead fluor: compound fluorescence on glutathione beads, profiling panel, artefact control, biophysical, 488/530 nm, flow cytometry; actives 0.25% (n = 190,000); AID 1776, 2009; fluorescence (KMESF) at 10 µM; GSH beads flow cytometry, compound fluorescence 488/530 nm; stronger effect = higher value; in the data active means fluorescence above about 89;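 further: glutathione beads carrying GST-tagged Bcl family fusion proteins plus one bare bead set; values are compound well signal with DMSO vehicle wells as background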
RGS-Gao: modulators of RGS–Galpha-o binding, primary screen, biochemical, multiplexed beads, flow cytometry, RGS4/7/8/16/19 | shares compounds with RGS16-Gao HTS | multiplexed bead flow cytometry | RGS4–Galpha-o binding response, % at 10 µM | actives 99% (n = 1,600);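 further: fluorescently labeled Galpha-o bound to GDP with aluminium fluoride binding biotinylated RGS beads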
Biotin-avidin: disruption of biotin probe capture by avidin, counter-screen for RGS protein interaction modulators, biochemical, flow cytometry, bead-based. streptavidin beads, fluorescein-biotin binding. 1,700 tested, under 10 active. shares compounds with RGS16-Gao HTS. inhibition, % at 10 µM;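 active means inhibition above 50%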;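 further: median green fluorescence of gated singlet beads compared with DMSO control wells; 0% = DMSO wells and 100% = complete loss of bead fluorescence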
RGS8-Gao single: RGS8-Galphao binding modulators, confirmation, biochemical, multiplexed bead flow cytometry, single concentration. binding response (% of control), % at 10 µM. bead-based flow cytometry RGS8-Galphao binding, fluorescence; actives lie on both sides. actives 3% (n = 1,700). shares compounds with RGS16-Gao HTS; in the data active means binding response below about 72% or above about 130%; inactive means in between;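 further: Galphao activated as GDP AlF4 complex before binding bead RGS8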
RGS7-Gao single: RGS7-Galphao binding modulators, confirmation, biochemical, multiplexed bead flow cytometry, single concentration; shares compounds with RGS16-Gao HTS; bead-based flow cytometry RGS7-Galphao binding; actives lie on both sides; response (percent of control binding), % at 10 µM; actives 7.8% (n = 1,700); in the data active means response below about 75% or above about 130%; inactive means in between;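 further: fluorescent Galphao activated with GDP and aluminum fluoride binding bead-coupled RGS7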
RGS16-Gao single: modulators of RGS16-Galphao protein binding, confirmation, biochemical, single concentration, multiplexed bead flow cytometry; response (% of control binding), % at 10 µM; shares compounds with RGS16-Gao HTS; actives 4% (n = 1,700); AID 1838, 2009; bead-based flow cytometry; actives lie on both sides; in the data active means response below about 74% or above about 130%; inactive means in between;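 further: Galphao activated as the GDP aluminium fluoride complex binding bead-coupled RGS16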
RGS4-Gao single: modulators of RGS4-Galphao protein binding, confirmation, biochemical, single concentration, multiplexed bead flow cytometry; shares compounds with RGS16-Gao HTS; actives lie on both sides; binding response (% of control), % at 10 µM; actives 4% (n = 1,700); AID 1840, 2009; in the data active means binding response below about 74% or above about 130%; inactive means in between
RGS19-Gao single: regulators of RGS19-Galphao binding, confirmation, biochemical, single point, multiplexed bead flow cytometry | shares compounds with RGS16-Gao HTS | response (percent of control binding), % at 10 µM | AID 1841, 2009 | actives 5% (n = 1,700) | bead-based flow cytometry RGS19-Galphao binding; actives lie on both sides; in the data active means response below about 50% or above about 160%; inactive means in between;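 further: 100% = no compound control and 0% = blank background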
Active calls of the source: *; [ ] = remark or other dose. Compounds with a hit are over-represented: about 1.2% of the library has one in this group of screens. Unless noted, how the calls were made is not given here.

CCOC(=O)CNNC(=O)Nc1ccc(Cl)c(Cl)c1 was read as RGS16-Gao HTS 326.4*[activator], RGS7-Gao reg 112.4, RGS8-Gao 152.5*[activator], RGS4-Gao reg 123.2, Avidin bead fluor 6, GSH bead fluor 13, RGS-Gao 123.2*, Biotin-avidin 1.0, RGS8-Gao single 100.0, RGS7-Gao single 104.7, RGS16-Gao single 98.5, RGS4-Gao single 102.4 and RGS19-Gao single 93.2.
Screening Cc1cc(NC(=O)CN2C(=O)[C@@H]3[C@H](C2=O)[C@@H]2C[C@H]3C(Br)C2Br)no1 (stereo partly specified) returned RGS16-Gao HTS 103.8, RGS7-Gao reg inconclusive, RGS8-Gao 93.3, RGS4-Gao reg 96.3 and Avidin bead fluor 6.
`CCCCC(CCC(=O)O)(C(=O)OCC)c1csc(Nc2ccc(C)cc2)n1` (stereo unspecified) gave RGS16-Gao HTS 10.0*, RGS7-Gao reg -15.9*, RGS8-Gao 11.8*, RGS4-Gao reg 1.7*, Avidin bead fluor 0, GSH bead fluor 13, Biotin-avidin 3.0, RGS8-Gao single 94.3, RGS7-Gao single 91.7, RGS16-Gao single 91.6, RGS4-Gao single 90.6 and RGS19-Gao single 74.9.
Screening CCOC(=O)C1=C(N)OC2=C(C(=O)CCC2)C1c1ccccc1OC (stereo unspecified) returned RGS16-Gao HTS 105.4, RGS7-Gao reg 99.0, RGS8-Gao 100.5, RGS4-Gao reg 99.2, Avidin bead fluor 11 and GSH bead fluor 16.
Screening O=C(NCC1CCCO1)c1cc([N+](=O)[O-])ccc1Cl (stereo unspecified) returned RGS16-Gao HTS 106.0, RGS7-Gao reg 106.5, RGS8-Gao 104.4, RGS4-Gao reg 103.7, Avidin bead fluor 14 and GSH bead fluor 14.
`CCc1cc2c(=O)[nH]c(Cc3ccc(OC)cc3)nc2s1` gave RGS16-Gao HTS 16.1*, RGS7-Gao reg 87.2, RGS8-Gao 76.4, RGS4-Gao reg 88.5, Avidin bead fluor 8, GSH bead fluor 9, RGS-Gao 88.5*, Biotin-avidin 1.6, RGS8-Gao single 100.3, RGS7-Gao single 105.1, RGS16-Gao single 102.3, RGS4-Gao single 102.7 and RGS19-Gao single 92.9.
NC(=O)c1c(NC(=O)CN2C(=O)CCC2=O)sc2c1CCCCC2 was read as RGS16-Gao HTS 113.4, RGS7-Gao reg 106.3, RGS8-Gao 104.8, RGS4-Gao reg 105.1, Avidin bead fluor 8 and GSH bead fluor 28.
For COc1cccc(CN(C)C(=S)Nc2cccc(C)c2)c1 the results were RGS16-Gao HTS 102.4, RGS7-Gao reg 96.5, RGS8-Gao 99.5, RGS4-Gao reg 96.9, Avidin bead fluor 6 and GSH bead fluor 12.
Cc1cnc(-c2nnc(N(C)C(=O)C3CCCO3)s2)cn1 (stereo unspecified) was read as RGS16-Gao HTS -46.5*, RGS7-Gao reg 56.7, RGS8-Gao 68.6, RGS4-Gao reg 56.2, Avidin bead fluor 3, GSH bead fluor 11, RGS-Gao 56.2*, Biotin-avidin 1.9, RGS8-Gao single 98.0, RGS7-Gao single 96.2, RGS16-Gao single 94.8, RGS4-Gao single 97.0 and RGS19-Gao single 100.9.
CC(=O)N1CCN(C(=S)NCc2ccccc2)CC1 was read as RGS16-Gao HTS 256.9*[activator], RGS7-Gao reg 106.3, RGS8-Gao 138.4, RGS4-Gao reg 109.7, Avidin bead fluor 6, GSH bead fluor 16, RGS-Gao 109.7*, Biotin-avidin -2.0, RGS8-Gao single 99.3, RGS7-Gao single 102.1, RGS16-Gao single 97.2, RGS4-Gao single 97.4 and RGS19-Gao single 93.7.
For O=C(CN1CCCCC1)Nc1ccccc1-c1ccccc1 the results were RGS16-Gao HTS inactive, RGS7-Gao reg 125.0, RGS8-Gao 158.8*[activator], RGS4-Gao reg 143.5, Avidin bead fluor 4, GSH bead fluor 48, RGS-Gao 143.5*, Biotin-avidin -2.1, RGS8-Gao single 101.1, RGS7-Gao single 100.9, RGS16-Gao single 99.9, RGS4-Gao single 100.7 and RGS19-Gao single 100.9.
Screening CCOc1ccc(-n2c(C)nc3cc(C(=O)NCCCN4CCOCC4)ccc32)cc1 returned RGS16-Gao HTS 151.2, RGS7-Gao reg 106.6, RGS8-Gao 116.9, RGS4-Gao reg 106.9, Avidin bead fluor 8 and GSH bead fluor 34.
For COc1ccccc1Nc1nc(N)nc(CN2CCC(Cc3ccccc3)CC2)n1 the results were RGS16-Gao HTS -460.7, RGS7-Gao reg 161.8*[activator], RGS8-Gao 164.8*[activator], RGS4-Gao reg 178.2*[activator], Avidin bead fluor 9, GSH bead fluor 30, Biotin-avidin 1.0, RGS8-Gao single 95.3, RGS7-Gao single 94.8, RGS16-Gao single 96.5, RGS4-Gao single 97.0 and RGS19-Gao single 88.6.
